Values of other authors in PubChem BioAssay AID977610.
The whole screen tested about 3,600 compounds, of which about 3,600 (100%) were called active. No cut-off is given here; in the data, nearly all actives have Ki up to about 18000 µM. The set was probably picked from earlier hits. Some of the results follow. Bridge positions count the residues as written; N and C are the ends. Square brackets hold non-standard residues; d marks the D form. Peptide text beside a SMILES is read from it. Orn(CH(NH2)2) = NC(N)NCCC[C@H](N)C(=O)O

Assay: PubChem AID 977610
Conditions: PDB protein-ligand complexes, literature Ki

CC(C)C[C@H](NC(=O)[C@@H]1CSS[C@@H]2CSSC[C@H](NC(=O)CNC(=O)[C@H](CCCN=C(N)N)NC(=O)CNC(=O)[C@H](CC(C)C)NC(=O)[C@@H](NC(=O)CN)C2)C(=O)N[C@@H](CCC(=O)O)C(=O)N[C@@H](CC(N)=O)C(=O)N[C@@H](Cc2cnc[nH]2)C(=O)N[C@@H](CCCN=C(N)N)C(=O)N1)C(N)=O
Ki (protein: Urokinase-type plasminogen activator, PDB entry 4os2): 0.2 µM (active)

NC(=O)C[C@@H]1NC(=O)[C@@H](N)CSSC[C@@H](C(=O)NCC(=O)O)NC(=O)[C@H](CCCN=C(N)N)NC(=O)CNC1=O (H-CNGRCG-OH; disulfide 1-5)
Ki (protein: Aminopeptidase N pAPN, PDB entry 4ou3): 38.7 µM (active)

CC(C)C[C@H](NC(=O)[C@@H]1CSSC[C@H]2C[C@H](NC(=O)CN)C(=O)N[C@@H](CC(C)C)C(=O)NCC(=O)N[C@@H](CCCN=C(N)N)C(=O)NCC(=O)N[C@@H](CSS2)C(=O)N[C@@H](CCC(=O)O)C(=O)N[C@@H](CC(N)=O)C(=O)N[C@@H](Cc2cnc[nH]2)C(=O)N[C@@H](CCCN=C(N)N)C(=O)N1)C(N)=O
Ki (protein: Urokinase-type plasminogen activator, PDB entry 4os6): 0.36 µM (active)

CSCC[C@@H]1NC(=O)[C@H](CCCNC(N)N)NC(=O)[C@H](Cc2cnc[nH]2)NC(=O)[C@H](CC(N)=O)NC(=O)[C@H](CCC(=O)O)NC(=O)[C@H](CC(C)C)NC(=O)CNC(=O)[C@H](CCCNC(N)N)NC(=O)[C@H](Cc2c[nH]c3ccccc23)NC(=O)[C@H](CO)NC(=O)[C@@H](N)CSSC[C@@H](C(=O)O)NC1=O (H-CSW[Orn(CH(NH2)2)]GLENH[Orn(CH(NH2)2)]MC-OH; disulfide 1-12)
Ki (protein: Plasminogen activator, urokinase, PDB entry 2nwn): 0.5 µM (active)

CC(C)C[C@H](NC(=O)[C@@H]1CSSC[C@H](N)C(=O)N[C@H]2CSSC[C@H](NC(=O)CNC(=O)[C@H](CCCNC(N)N)NC(=O)CNC(=O)[C@H](CC(C)C)NC2=O)C(=O)N[C@@H](CCC(=O)O)C(=O)N[C@@H](CC(N)=O)C(=O)N[C@@H](Cc2cnc[nH]2)C(=O)N[C@@H](CCCNC(N)N)C(=O)N1)C(N)=O (H-CCLG[Orn(CH(NH2)2)]GCENH[Orn(CH(NH2)2)]CL-NH2; disulfide 1-12, 2-7)
Ki (protein: Urokinase-type plasminogen activator (C122A, N145Q mutation), PDB entry 4gly): 7.7 µM (active)

O=c1cc(-c2ccc(Br)cc2)oc2ccccc12
Ki (protein: Tankyrase-2, PDB entry 4kzu): 0.313 µM (active)

COc1ccc(CC[C@@H](OC(=O)[C@@H]2CCCCN2C(=O)[C@H](c2cc(OC)c(OC)c(OC)c2)[C@@H]2C=CCCC2)c2cccc(OCCN3CCOCC3)c2)cc1OC
Ki (protein: Peptidyl-prolyl cis-trans isomerase FKBP5 FKBP51FK1, PDB entry 4tw7): 0.026 µM (active)

C=CC[C@H](C(=O)N1CCCC[C@H]1C(=O)O[C@H](CCc1ccc(OC)c(OC)c1)c1cccc(OCC(=O)O)c1)c1cc(OC)c(OC)c(OC)c1
Ki (protein: Peptidyl-prolyl cis-trans isomerase FKBP5 FKBP51FK1, PDB entry 4tw6): 61 µM (active)

COc1ccc(CC[C@@H](OC(=O)[C@@H]2CCCCN2C(=O)[C@H](c2cc(OC)c(OC)c(OC)c2)[C@@H]2CC=CCC2)c2cccc(OCC(=O)NCc3c(O)ccc4cc5ccc(=O)cc-5oc34)c2)cc1OC
Ki (protein: Peptidyl-prolyl cis-trans isomerase FKBP4 FKBP52FK1FK2, PDB entry 4tw8): 2.61 µM (active)

OC[C@H]1CNC[C@@H](O)[C@@H]1O[C@@H]1O[C@H](CO)[C@@H](O)[C@H](O)[C@@H]1O
Ki (protein: GH26 beta-mannanase CjMan26C from Cellvibrio japonicus, PDB entry 4cd4): 0.263 µM (active) | Ki (protein: GH113 beta-mannanase AaManA from Alicyclobacillus acidocaldarius, PDB entry 4cd6): 260 µM (active)

OC[C@H]1CNC[C@@H](O)[C@@H]1O
Ki (protein: Beta-glucosidase 1, PDB entry 4iic): 14 µM (active)

O=C(c1ccc(F)c(F)c1Nc1ccc(I)cc1F)N1CC(O)([C@@H]2CCCCN2)C1
Ki (protein: Dual specificity mitogen-activated protein kinase kinase 1, PDB entry 4lmn): 5e-05 µM (active)

ON1CC=CCC1=S
Ki (protein: Carbonic anhydrase 2 (H94D mutation), PDB entry 4jss): 500 µM (active)

CC(C)(C)n1nc(-c2cccc3ccccc23)c2c(N)ncnc21
Ki (protein: Aminoglycoside 3'-phosphotransferase AphA1-IAB, PDB entry 4gkh): 21.5 µM (active)

CC(=O)N[C@@H](CC(=O)O)C(=O)N[C@@H](Cc1ccccc1)[P+](O)(O)C[C@@H](C)C(=O)N[C@@H](C)C(N)=O
Ki (protein: Angiotensin Converting Enzyme N domain glycsoylation mutant (Ndom389), PDB entry 3nxq): 0.007 µM (active)

C[C@H](C[P+](O)(O)[C@H](Cc1ccccc1)NC(=O)[C@H](N)Cc1nn[nH]n1)C(=O)N[C@@H](C)C(N)=O
Ki (protein: ANGIOTENSIN-CONVERTING ENZYME, PDB entry 4bxk): 0.0112 µM (active)

CC(=O)N[C@@H](CC(C)C)C(=O)N[C@H](C(=O)N[C@@H](Cc1ccccc1)C(=O)N[C@]1(C)CCCCCC/C=C/CCC[C@@](C)(C(=O)N[C@@H](CO)C(=O)N[C@@H](C)C(=O)N[C@@H](C)C(=O)O)NC(=O)[C@H](CC2CCC2)NC(=O)[C@H](CCC(N)=O)NC(=O)[C@H](C)NC(=O)[C@H](Cc2c[nH]c3ccccc23)NC(=O)[C@H](Cc2ccc(O)cc2)NC(=O)[C@H](CCC(=O)O)NC1=O)[C@@H](C)O
Ki (protein: Protein Mdm4, PDB entry 4n5t): 0.007 µM (active)

CS[C@@H](CCCC1C(=O)NC(N)NC1N)c1ccc(C(=O)N[C@@H](CCC(=O)O)C(=O)O)cc1 (stereo not given in full)
Ki (protein: Trifunctional purine biosynthetic protein adenosine-3, PDB entry 4ew2): 0.21 µM (active)

CS[C@H](CCCC1C(=O)NC(N)NC1N)c1ccc(C(=O)N[C@@H](CCC(=O)O)C(=O)O)cc1 (stereo not given in full)
Ki (protein: Trifunctional purine biosynthetic protein adenosine-3, PDB entry 4ew3): 0.18 µM (active)

NC(=O)[C@H]1CCCc2c1[nH]c1ccc(Cl)cc21
Ki (protein: NAD-DEPENDENT PROTEIN DEACETYLASE SIRTUIN-3, MITOCHONDRIAL, PDB entry 4bvb): 33.4 µM (active)

CC(C)N(C[C@H]1O[C@@H](n2cnc3c(N)ncnc32)[C@H](O)[C@@H]1O)C1CC(CCc2nc3ccc(C(C)(C)C)cc3[nH]2)C1 (stereo not given in full)
Ki (protein: Histone-lysine N-methyltransferase, H3 lysine-79 specific, PDB entry 4hra): 8e-05 µM (active)

OC[C@H]1OCC[C@@H](O)[C@H]1O
Ki (protein: GALACTOCEREBROSIDASE, PDB entry 4ccd): 32 µM (active)

O=C(O)CCC(=O)O
Ki (protein: Delta-1-pyrroline-5-carboxylate dehydrogenase, mitochondrial, PDB entry 4lh2): 58000 µM (active)

N[C@@H](CCCNC(=O)C[P+](O)(O)O)C(=O)O
Ki (protein: human ornithine transcarbamylase, PDB entry 1oth): 0.1 µM (active)

OC[C@@H]1[C@@H](O)[C@H](O)[C@@H](O)[C@@H]1NCc1ccc(Br)cc1
Ki (protein: strictosidine glucosidase, PDB entry 3zj8): 127 µM (active)

NC(N)Nc1ccc([C@H](N)[P+](O)(O)O)cc1
Ki (protein: M1 family aminopeptidase, PDB entry 4k5n): 127 µM (active)

N[C@@H](c1ccc(-n2cccn2)cc1)[P+](O)(O)O
Ki (protein: M1 family aminopeptidase, PDB entry 4k5o): 104 µM (active) | Ki (protein: M17 leucyl aminopeptidase, PDB entry 4k3n): 0.011 µM (active)

NC(N)c1ccc([C@H](N)[P+](O)(O)O)cc1
Ki (protein: M1 family aminopeptidase, PDB entry 4k5p): 345 µM (active)
